# Measured values: PubChem BioAssay (Tox21)
# Records with an inconclusive call do not appear. Activity calls are given as the source filed them. Calls come from the whole dose curve; as a rule, active = well fitted cell-killing curve with a large enough effect in the repeat runs (not every such curve was filed as active); inconclusive = weak or mixed curves, or effect the other way; inactive = no such curve, though single readings can be large or run the other way.
# Experiment: qHTS assay to identify small molecule antagonists of the estrogen related receptor signaling pathway with the pleiotropic PPARgamma coactivator (PGC) from Tox21 10K library - cell viability counter screen (AID 1224840); note: nearly all actives have a fitted effect of over 40% in size
# Conditions: PGC/ERR reporter cells viability, CellTiter-Fluor, 17.5 h; series mostly up to 92.4 µM; viability change, negative = cytotoxic: at the top concentration
# Source text: National Center for Advancing Translational Sciences [NCATS]
# NIH Chemical Genomics Center [NCGC]
# U.S. Environmental Protection Agency [EPA]
# National Institutes of Environmental Health Sciences [NIEHS]
# National Toxicology Program [NTP]
# U.S. Food and Drug Administration [FDA]
# Estrogen related receptors (ERRs), the first orphan nuclear receptors discovered, play an important role in the control of cellular energy metabolism. ERRs are required for high-energy production in response to the environmental challenges. The pleiotropic PPARgamma coactivator (PGC) is a major partner of ERR and a key regulator in energy homeostasis. Together they have been implicated in the etiology of metabolic disorders such as Type 2 diabetes and metabolic syndrome. ERR-alpha was also identified as an adverse marker for breast cancer progression; ERR-alpha-positive tumors have a poor prognosis. To screen and to identify environmental compounds that perturb the ERR and PGC/ERR signaling pathways could provide valuable information for potential therapeutic or preventive measures in the treatment of metabolic disease. To differentiate true PGC/ERR antagonists or agonist from cytotoxic substances, the assay is multiplexed with cell viability assay.
# Tox21 Assay Protocol Summary:
# The PGC/ERR cells were dispensed at 2,000 cells/5 ul/well in 1536-well white plates using a Multidrop dispenser. After the assay plates were incubated at a 37 C/5% CO2 incubator for 6 hours, 23 nL of compounds dissolved in DMSO, positive and negative controls or DMSO only was transferred to the assay plate by a pin tool. The plates were incubated at 37 C for 17.5 hours. 1 ul/well of CellTiter-Fluor reagent was added into the assay plates using a Flying Reagent Dispenser. After 30-minute incubation at 37 C/5% CO2, the fluorescence intensity in the plates was measured using a ViewLux plate reader.
# % is set by controls: 0 for no effect and ±100 for the full control effect; potency is the fitted concentration of half-maximal effect.
Compound,"viability change, negative = cytotoxic",Potency
CC1(C)[C@H](C=C(Cl)Cl)[C@@H]1C(=O)O[C@@H](C#N)c1cccc(Oc2ccccc2)c1,3.22% (inactive),
O=C(O)C(F)(F)C(F)(F)C(F)(F)C(F)(F)C(F)(F)C(F)(F)C(F)(F)C(F)(F)C(F)(F)F,1.84% (inactive),
C=CCOC(C)=O,-7.38% (inactive),
O=C(Nc1ccccc1)Nc1ccnc(Cl)c1,,61.1 µM (active)
NC(=O)C(Cl)(Cl)Cl,0.291% (inactive),
C=CCC1([C@H](C)CCC)C(=O)NC(=O)NC1=O,6.8% (inactive),
c1ccoc1,0.996% (inactive),
CCCCN=C=O,-2.63% (inactive),
O=C(OC1CCCCC1)c1ccccc1C(=O)OC1CCCCC1,-18.3% (inactive),
CO[C@@H]1[C@H](OC(=O)NC(=O)CCl)CC[C@]2(CO2)[C@H]1[C@@]1(C)O[C@@H]1CC=C(C)C,-8.92% [at 19 µM] (inactive),
O=C1c2ccccc2C(=O)C1C(=O)C(c1ccccc1)c1ccccc1,-5.85% [at 42.5 µM] (inactive),
BrCCCCBr,-1.01% (inactive),
CCC(C)(NC(=O)c1cc(Cl)c(C)c(Cl)c1)C(=O)CCl (stereo not given),,24.5 µM (active)
O=C(CBr)Nc1ccc(Cl)cc1C(=O)c1ccccc1F,-12.7% [at 42.5 µM] (inactive),
CC(C)O.CC(C)O.OCCN(CCO)CCO.OCCN(CCO)CCO.[Ti],9.95% (inactive),
Cl/C=C\C[N+]12CN3CN(CN(C3)C1)C2,1.41% (inactive),
C#CCOC(C(=O)OCCN(C)C)(c1ccccc1)c1ccccc1,-0.44% [at 42.5 µM] (inactive),
Cn1cc[n+](C)c1 (tested in a mixture with another compound),4.27% (inactive),
O=C(O)CC(Cl)C(=O)O (stereo not given),-6.27% (inactive),
CNP(=O)(OC)Oc1ccc(C(C)(C)C)cc1Cl (stereo not given),-16.6% (inactive),

Compound,"viability change, negative = cytotoxic",Potency
COCCOCCO,2.32% (inactive),
Nc1ccc([N+](=O)[O-])cc1[N+](=O)[O-],-28.2% (inactive),
CCOP(=O)(OCC)SCCSCC,,inactive
Clc1cccc(SC2CCNCC2)n1,-6.05% [at 42.5 µM] (inactive),
[O-][Cl+]O,4.52% (inactive),
C[C@@H]1CC[C@H]2[C@@H](C)C(=O)O[C@@H]3O[C@@]4(C)CC[C@@H]1[C@]32OO4,-5.38% [at 42.5 µM] (inactive),
CNC(C)Cc1ccccc1OC (stereo not given),-4.39% [at 42.5 µM] (inactive),
CCC(Cl)CCl (stereo not given),1.14% (inactive),
CCCCCCCCOC(=O)c1ccc(C(=O)OCCCCCCCC)c(C(=O)OCCCCCCCC)c1,3.98% (inactive),
Cc1cc(=O)[nH]o1,4.37% (inactive),
NC(=O)CI,-4.39% (inactive),
O=C=Nc1ccc(Cl)cc1,-2.59% (inactive),
CCOP(=O)(OCC)Oc1ccc([N+](=O)[O-])cc1,-25.4% (inactive),
NS(=O)(=O)C(F)(F)C(F)(F)C(F)(F)C(F)(F)C(F)(F)C(F)(F)C(F)(F)C(F)(F)F,-4.02% (inactive),
Cc1ccc(N)cc1C,-7.17% (inactive),
ClC=C(Cl)Cl,-1.18% (inactive),
CCOP(=S)(OCC)SCSCC,0.406% (inactive),
BrCC(Br)C1CCC(Br)C(Br)C1 (stereo not given),-0.914% (inactive),
CN(C)c1ccc(N(C)C)cc1,-7.99% (inactive),
Cc1ccccc1C(=O)Nc1cccc(OC(C)C)c1,-24.6% (inactive),
